This is an account of results in PubChem BioAssay (NCATS).

Values without a mark were called inactive. Inconclusive results are not listed. Activity calls are given as the source filed them. Unless noted, the call rests on the fitted dose curve; in most records, active means well fitted curve in the direction sought with a large enough effect; inconclusive means small, poorly fitted or top-dose-only effect, or another doubt; inactive means no such curve, though single readings can be large; an effect the other way counts as inactive or inconclusive.

The target in test [1] is Lysosomal acid glucosylceramidase (Homo sapiens) (UniProt P04062). The experiment in a line: Glucocerebrosidase-p2 (AID 348; in the data active means potency below about 10 µM; further: potency means the concentration at half of the fitted maximal effect). Conditions: purified GBA, blue fluorogenic substrate, 40 min. The method in brief: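 Compounds titrated from 0.6 nM upwards against 0.2 nM enzyme in pH 5.9 citric acid/KH2PO4, taurocholate, tween-20; blue fluorogenic substrate 80 uM, 40 min room temperature, stopped and read Ex 365/Em 440 for AC50.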

Test [2] addresses Cytochrome P450 1A2 (Homo sapiens) (UniProt P05177). The experiment in a line: p450-cyp1a2 (AID 410; calls by dose curve; further: potency means the concentration at half of the fitted maximal effect;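 on activity change, negative = inhibition: -100% = full effect of reference inhibitor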). Put shortly: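 20nM CYP1A2 with 100uM Luciferin-ME (at Km) in 100mM KPO4; compound preincubated 10 min, NADPH regeneration added, 60 min at room temperature. Luciferin quantified by luminescence after detection reagent; normalized to 57 uM furafylline.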
Test [3] deals with Glucocorticoid receptor (Homo sapiens) (UniProt P04150). The experiment in a line: GR-GFP Redistribution (AID 450;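 active means compounds whose dose series gives a full or clear partial fitted curve of increased nuclear translocation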; further: potency means the concentration at half of the fitted maximal effect). Particulars: U2OS GR-GFP nuclear translocation, laser cytometry, 2 h.
For test [4] the target is unchanged. The experiment in a line: GR-EFC Redistribution (AID 451; calls by dose curve; further: potency means the concentration at half of the fitted maximal effect). Conditions: CHO-K1 GR-EFC translocation, beta-gal luminescence, 2 h. Put shortly: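 CHO-K1 cells expressing nuclear EA and GR-ED fragments of b-gal; compounds titrated up to 46 uM final, 2 h at 37 C. GR nuclear translocation read as complemented b-gal luminescence after 1 h RT detection.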
The target of test [5] is Mitogen-activated protein kinase 10 (Mus musculus) (UniProt Q61831). The experiment in a line: JNK3 AlphaScreen Assay (AID 530; active means well fitted curve in either direction with a large enough effect, not every such curve was filed as active;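 further: kinase came from lysate of stimulated human HepG2 cells; signal reports phosphorylation of biotinylated GST-cJun 1-79 at Ser73 with 10 µM ATP; on the % scale 0 is the no-effect control and ±100 the full control effect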). Put shortly: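 Pre-activated (IL-1β/TNFα) JNK3 in HepG2 lysates phosphorylates biotin-GST-cJun(1-79), 10 uM ATP; anti-phospho-cJun(Ser73) AlphaScreen read at room temperature, pH 7.6 Tris buffer. Compounds pre-incubated 15 min as titrations.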

Test [6] has as its target 3',5'-cyclic-AMP phosphodiesterase 4B (Homo sapiens) (UniProt Q07343). The experiment in a line: qHTS Assay for Inhibitors of PDE-IV (AID 607; active means well fitted activation curve with a large enough effect in the main read-out, with a control signal flat, not every such curve was filed as active; further: % of control where 0% means no effect). Put shortly: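 The readout is membrane depolarisation from a cAMP-sensing CNG channel, detected with a potential dye at ex 535/em 590. Cells were HEK293-derived (endogenous PDE-IV) at 1000 cells/well, titrated up to 22.9 uM final.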
(In general: Quantitative high-throughput screening tests each substance at several concentrations.)

Test [7] is described as follows: qHTS Assay for Identification of Small Molecule Agonists for Hypoxia Response Element Signaling Pathway (AID 914; active means well fitted activation curve with a large enough effect in the signal ratio, with a control signal flat, not every such curve was filed as active; the % refers to the signal ratio; further: potency means the concentration at half of the fitted maximal effect). Particulars: ME-180 HRE-bla reporter, beta-lactamase ratio, CoCl2, 17 h; activation: stronger effect = higher value. The method in brief: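 ME-180 cells carrying an HRE-driven beta-lactamase reporter were treated with compounds in a titration series plus an EC50 level of CoCl2 for 17 h at 37 degrees Celsius; CCF4 readout as the 460nm/530nm ratio gave AC50 values.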

Test [8] concerns the target Dual specificity protein kinase CLK4 (Homo sapiens) (UniProt Q9HAZ1). The experiment in a line: qHTS Assay for Inhibitors of CDC-like Kinase 4 (Kinase-Glo Assay) (AID 1770). Further: nearly all actives have a fitted effect of over 65% in size. Further: potency means the concentration at half of the fitted maximal effect. The method in brief: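 Recombinant human Clk4 (25 nM) phosphorylated RS repeat peptide (100 uM) with 1 uM ATP in Tris pH 7.5/MgCl2/EGTA/DTT/Triton buffer for 4.5 h at room temperature. Residual ATP was quantified by Kinase-Glo luciferase luminescence.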

Test [9] has the same target. In words: qHTS Assay for Inhibitors of CDC-like Kinase 4 (ADP-Glo Assay) (AID 1771). Further: nearly all actives have a fitted effect of over 70% in size. Further: potency means the concentration at half of the fitted maximal effect. Put shortly:
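25 nM Clk4 with 100 uM RS repeat peptide and 1 uM ATP (final) in buffer with 2 mM MgCl2, 0.5 mM EGTA, 2.5 mM DTT, 0.01% Triton X-100; 1 h at room temperature; ADP-Glo luminescence for ADP formed.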

Test [10] has the same target. The experiment in a line: qHTS Assay for Inhibitors of CDC-like Kinase 4 (ADP-FP Assay) (AID 1795). Further: nearly all actives have a fitted effect of over 60% in size. Further: potency means the concentration at half of the fitted maximal effect. Put shortly: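 Recombinant human Clk4 (6.25 nM) phosphorylated RS repeat peptide (100 uM) with 1 uM ATP in Tris pH 7.5/MgCl2/EGTA/DTT/Triton buffer for one hour. ADP was quantified by Transcreener competitive fluorescence polarization against an ADP calibration curve.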

Test [11] concerns the target Ubiquitin carboxyl-terminal hydrolase 1 (Homo sapiens) (UniProt O94782). In words: Inhibitors of USP1/UAF1: Pilot qHTS (AID 504865).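 Further: rhodamine fluorescence freed from ubiquitin-rhodamine substrate followed over time; top concentration of the series differs between compounds; on the % scale 0 is the no-effect control and ±100 the full control effect; nearly all actives have a fitted effect of over 35% in size.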 Put shortly: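 USP1/UAF1 complex (1nM) preincubated with compound 15 min at room temperature, then Ub-Rho substrate (150nM final) added. Fluorescence read kinetically at 480/540 nm, 6 reads every 60 seconds. Buffer: 50mM HEPES pH 7.8, 0.5mM EDTA, 0.1 mg/ml BSA, 1mM TCEP, 0.01% Tween-20.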

Test [12] is described as follows: AP1 Signaling Pathway (AID 357; active means well fitted curve in either direction with a large enough effect, not every such curve was filed as active; further: on the % scale 0 is the no-effect control and ±100 the full control effect). Conditions: ME-180 AP-1-bla reporter, EGF-induced, beta-lactamase ratio, 5 h; at 7.69 µM (top of the series) unless noted. The method in brief: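 Cells are seeded overnight, exposed to compound titrations and an EC50 level of EGF for 5 hours at 37 °C, then loaded with CCF4 dye for 2.5 hours. Beta-lactamase activity under the AP-1 element is read as a blue/green ratio.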

Test [13] is described as follows: NFAT Signaling Pathway (AID 444; active means well fitted curve in either direction with a large enough effect, not every such curve was filed as active;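 further: carbachol stimulus at about its EC50 of 1 µM final; on the % scale 0 is the no-effect control and ±100 the full control effect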). Particulars: Jurkat NFAT-bla M1, carbachol, beta-lactamase ratio, 5 h; at 7.69 µM (top of the series) unless noted. Put shortly:
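Jurkat cells with NFAT-driven β-lactamase reporter and co-expressed M1 receptor, stimulated with carbachol (final 1 uM, ~EC50), compound titration, 5 h at 37 °C. CCF4 loaded 1 h at RT; 460/530 nm ratio gave %activity and AC50.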

Test [14] can be described thus: Stat Signaling Pathway (AID 446; active means well fitted curve in either direction with a large enough effect, not every such curve was filed as active;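 further: ME-180 cervical cancer cells given 40 pM IL-6 alongside compound; SIE-controlled beta-lactamase reporter measured as 460/530 nm FRET emission ratio; on the % scale 0 is the no-effect control and ±100 the full control effect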). Put shortly: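 Screening format detects activators and inhibitors alike: ME-180 SIE-bla cells stimulated at 40 pM IL-6 for 5 hrs with compound, then dual-emission beta-lactamase read at 405 nm excitation.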
Test [15] has as its target Cytochrome P450 3A4 (Homo sapiens) (UniProt P08684). In words: qHTS Assay for Activators of Cytochrome P450 3A4 (AID 885). Further: nearly all actives have a fitted effect of over 65% in size. Put shortly:
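Steps: enzyme/substrate mix dispensed; compound added, 10 min RT; NADPH regeneration solution added, 60 min RT; luciferin detection buffer stops reaction; 20 min later luminescence measured.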

The target is the same in test [16]. The experiment in a line: qHTS Assay for Inhibitors and Substrates of Cytochrome P450 3A4 (AID 884). Further: potency means the concentration at half of the fitted maximal effect; nearly all actives have a fitted effect of over 50% in size. Put shortly:
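20 nM human CYP3A4 with 25 uM Luciferin-PPXE (at KM) in 200 mM KPO4, preincubated 10 min with compound; NADPH regeneration started a 60 min RT reaction. Luciferin detected by luminescence, normalized to 57 uM ketoconazole as full inhibition.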

Test [17] has as its target Cytochrome P450 2D6 (Homo sapiens) (UniProt P10635). In words: qHTS Assay for Inhibitors and Substrates of Cytochrome P450 2D6 (AID 891). Further: potency means the concentration at half of the fitted maximal effect; nearly all actives have a fitted effect of over 60% in size. The method in brief:
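Human CYP2D6 (5 nM) with 30 uM Luciferin-ME EGE (at Km) in 100 mM KPO4, compound preincubated 10 min, then NADPH regeneration system for 60 min at room temperature. Luciferin read by luminescence; normalized to 1.43 uM quinidine.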

The target of test [18] is Cytochrome P450 2C19 (Homo sapiens) (UniProt P33261). In words: qHTS Assay for Inhibitors and Substrates of Cytochrome P450 2C19 (AID 899). Further: on the % scale 0 is the no-effect control and ±100 the full control effect; nearly all actives have a fitted effect of over 60% in size. The method in brief:
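5 nM human CYP2C19 with 10uM Luciferin-H EGE (at KM) in 50mM KPO4, compound preincubated 10 min at 37C, then NADPH regeneration for 60 min at 37C. Luciferin read by luminescence after detection reagent; normalized to 57uM ketoconazole as full inhibition.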

Sequence of 3',5'-cyclic-AMP phosphodiesterase 4B (Homo sapiens) (Q07343 whole entry, looked up): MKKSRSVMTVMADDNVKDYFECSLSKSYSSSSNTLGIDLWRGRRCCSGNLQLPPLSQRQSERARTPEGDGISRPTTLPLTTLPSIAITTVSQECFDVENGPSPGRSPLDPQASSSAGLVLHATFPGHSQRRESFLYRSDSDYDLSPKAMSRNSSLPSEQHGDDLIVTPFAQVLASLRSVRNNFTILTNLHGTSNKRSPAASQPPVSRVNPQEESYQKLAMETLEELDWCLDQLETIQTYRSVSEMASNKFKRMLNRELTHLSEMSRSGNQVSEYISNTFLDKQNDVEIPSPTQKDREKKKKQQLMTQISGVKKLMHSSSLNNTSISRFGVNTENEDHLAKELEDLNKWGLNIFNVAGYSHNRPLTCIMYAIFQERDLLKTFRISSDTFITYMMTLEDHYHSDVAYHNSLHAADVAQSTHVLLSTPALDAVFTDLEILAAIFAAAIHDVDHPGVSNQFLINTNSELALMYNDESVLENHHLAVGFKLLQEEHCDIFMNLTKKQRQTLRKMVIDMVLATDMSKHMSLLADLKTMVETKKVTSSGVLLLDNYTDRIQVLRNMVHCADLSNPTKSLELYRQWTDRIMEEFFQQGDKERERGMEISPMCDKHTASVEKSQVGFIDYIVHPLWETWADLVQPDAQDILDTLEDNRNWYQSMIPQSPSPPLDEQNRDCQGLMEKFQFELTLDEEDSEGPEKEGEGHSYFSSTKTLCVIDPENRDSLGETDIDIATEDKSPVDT
Sequence of Dual specificity protein kinase CLK4 (Homo sapiens) (Q9HAZ1 whole entry, looked up): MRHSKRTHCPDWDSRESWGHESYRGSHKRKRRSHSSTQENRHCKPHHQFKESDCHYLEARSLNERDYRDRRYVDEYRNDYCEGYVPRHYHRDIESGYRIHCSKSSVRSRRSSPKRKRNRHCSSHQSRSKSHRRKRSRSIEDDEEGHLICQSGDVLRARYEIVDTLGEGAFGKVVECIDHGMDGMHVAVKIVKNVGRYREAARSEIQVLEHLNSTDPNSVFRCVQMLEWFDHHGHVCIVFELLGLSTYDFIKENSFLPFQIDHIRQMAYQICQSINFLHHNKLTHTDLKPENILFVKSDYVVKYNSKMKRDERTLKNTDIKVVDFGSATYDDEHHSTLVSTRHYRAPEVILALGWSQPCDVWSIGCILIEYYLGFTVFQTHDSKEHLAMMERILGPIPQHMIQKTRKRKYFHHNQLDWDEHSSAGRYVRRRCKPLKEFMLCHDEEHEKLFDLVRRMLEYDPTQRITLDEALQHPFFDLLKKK
Sequence of Cytochrome P450 3A4 (Homo sapiens) (P08684 whole entry, looked up): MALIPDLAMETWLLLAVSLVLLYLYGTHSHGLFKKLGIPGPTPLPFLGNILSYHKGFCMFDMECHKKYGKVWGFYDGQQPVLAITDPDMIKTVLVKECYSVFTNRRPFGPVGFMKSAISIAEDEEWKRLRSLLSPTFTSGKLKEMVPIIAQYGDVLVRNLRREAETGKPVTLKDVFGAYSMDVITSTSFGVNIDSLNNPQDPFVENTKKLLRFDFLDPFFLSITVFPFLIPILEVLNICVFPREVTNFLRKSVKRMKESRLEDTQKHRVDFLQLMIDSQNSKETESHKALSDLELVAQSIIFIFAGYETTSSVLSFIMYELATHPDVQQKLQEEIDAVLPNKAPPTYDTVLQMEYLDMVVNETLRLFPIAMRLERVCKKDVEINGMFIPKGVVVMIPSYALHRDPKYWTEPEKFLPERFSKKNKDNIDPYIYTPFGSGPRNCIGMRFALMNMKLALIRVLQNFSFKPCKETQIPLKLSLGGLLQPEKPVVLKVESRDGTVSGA
Sequence of Glucocorticoid receptor (Homo sapiens) (P04150 whole entry, looked up, the tested form may be a part): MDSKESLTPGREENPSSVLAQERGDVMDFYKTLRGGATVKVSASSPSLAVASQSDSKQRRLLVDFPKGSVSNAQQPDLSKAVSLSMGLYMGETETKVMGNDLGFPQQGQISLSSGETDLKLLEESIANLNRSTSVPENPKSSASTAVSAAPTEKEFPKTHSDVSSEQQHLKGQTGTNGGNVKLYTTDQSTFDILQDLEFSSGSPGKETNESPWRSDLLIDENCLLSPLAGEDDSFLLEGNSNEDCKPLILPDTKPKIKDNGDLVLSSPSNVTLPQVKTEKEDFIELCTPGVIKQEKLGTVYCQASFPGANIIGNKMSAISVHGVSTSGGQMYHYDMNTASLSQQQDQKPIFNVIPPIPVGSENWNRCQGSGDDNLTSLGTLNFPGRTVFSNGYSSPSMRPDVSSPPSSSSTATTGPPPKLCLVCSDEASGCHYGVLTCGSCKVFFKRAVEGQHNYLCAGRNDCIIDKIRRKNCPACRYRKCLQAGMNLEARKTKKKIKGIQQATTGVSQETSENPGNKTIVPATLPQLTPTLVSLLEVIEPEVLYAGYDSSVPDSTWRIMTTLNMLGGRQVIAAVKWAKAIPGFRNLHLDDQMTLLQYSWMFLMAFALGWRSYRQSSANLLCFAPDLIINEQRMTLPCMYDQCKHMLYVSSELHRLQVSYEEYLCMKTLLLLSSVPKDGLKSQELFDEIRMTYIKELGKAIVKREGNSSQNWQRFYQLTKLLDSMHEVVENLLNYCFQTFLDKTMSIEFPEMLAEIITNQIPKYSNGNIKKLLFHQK
Sequence of Ubiquitin carboxyl-terminal hydrolase 1 (Homo sapiens) (O94782 whole entry, looked up): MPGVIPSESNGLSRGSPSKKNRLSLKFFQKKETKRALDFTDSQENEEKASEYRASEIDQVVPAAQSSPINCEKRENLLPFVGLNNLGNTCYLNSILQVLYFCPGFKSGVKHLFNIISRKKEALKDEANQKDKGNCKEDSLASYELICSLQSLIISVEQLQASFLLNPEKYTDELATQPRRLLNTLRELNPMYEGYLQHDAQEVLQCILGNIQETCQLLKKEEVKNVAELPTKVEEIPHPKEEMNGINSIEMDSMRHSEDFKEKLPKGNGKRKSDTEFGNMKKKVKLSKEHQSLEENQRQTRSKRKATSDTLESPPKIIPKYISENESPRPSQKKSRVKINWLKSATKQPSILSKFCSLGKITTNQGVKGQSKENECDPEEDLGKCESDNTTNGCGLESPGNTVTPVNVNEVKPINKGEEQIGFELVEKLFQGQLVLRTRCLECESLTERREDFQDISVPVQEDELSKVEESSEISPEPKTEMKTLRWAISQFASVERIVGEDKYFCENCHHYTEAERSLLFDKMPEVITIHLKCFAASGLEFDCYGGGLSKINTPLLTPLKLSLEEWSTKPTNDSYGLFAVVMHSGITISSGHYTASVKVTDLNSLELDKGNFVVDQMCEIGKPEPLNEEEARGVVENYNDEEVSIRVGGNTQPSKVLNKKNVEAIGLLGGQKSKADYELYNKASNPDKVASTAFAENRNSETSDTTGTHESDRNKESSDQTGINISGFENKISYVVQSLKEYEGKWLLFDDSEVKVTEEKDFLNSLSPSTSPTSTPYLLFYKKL
Sequence of Cytochrome P450 1A2 (Homo sapiens) (P05177 whole entry, looked up): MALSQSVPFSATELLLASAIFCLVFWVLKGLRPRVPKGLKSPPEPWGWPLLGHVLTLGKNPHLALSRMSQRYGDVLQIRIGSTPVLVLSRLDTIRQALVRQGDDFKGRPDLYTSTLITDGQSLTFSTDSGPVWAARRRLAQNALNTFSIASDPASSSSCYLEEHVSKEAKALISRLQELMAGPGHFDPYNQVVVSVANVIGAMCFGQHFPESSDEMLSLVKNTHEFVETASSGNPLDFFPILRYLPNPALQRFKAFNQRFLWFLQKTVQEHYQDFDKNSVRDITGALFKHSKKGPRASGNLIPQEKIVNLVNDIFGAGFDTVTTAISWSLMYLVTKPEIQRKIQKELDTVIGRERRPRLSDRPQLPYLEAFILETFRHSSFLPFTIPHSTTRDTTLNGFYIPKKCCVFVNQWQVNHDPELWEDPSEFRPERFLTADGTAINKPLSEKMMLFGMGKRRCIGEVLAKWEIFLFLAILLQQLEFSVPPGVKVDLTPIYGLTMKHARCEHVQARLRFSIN
Sequence of Lysosomal acid glucosylceramidase (Homo sapiens) (P04062 whole entry, looked up): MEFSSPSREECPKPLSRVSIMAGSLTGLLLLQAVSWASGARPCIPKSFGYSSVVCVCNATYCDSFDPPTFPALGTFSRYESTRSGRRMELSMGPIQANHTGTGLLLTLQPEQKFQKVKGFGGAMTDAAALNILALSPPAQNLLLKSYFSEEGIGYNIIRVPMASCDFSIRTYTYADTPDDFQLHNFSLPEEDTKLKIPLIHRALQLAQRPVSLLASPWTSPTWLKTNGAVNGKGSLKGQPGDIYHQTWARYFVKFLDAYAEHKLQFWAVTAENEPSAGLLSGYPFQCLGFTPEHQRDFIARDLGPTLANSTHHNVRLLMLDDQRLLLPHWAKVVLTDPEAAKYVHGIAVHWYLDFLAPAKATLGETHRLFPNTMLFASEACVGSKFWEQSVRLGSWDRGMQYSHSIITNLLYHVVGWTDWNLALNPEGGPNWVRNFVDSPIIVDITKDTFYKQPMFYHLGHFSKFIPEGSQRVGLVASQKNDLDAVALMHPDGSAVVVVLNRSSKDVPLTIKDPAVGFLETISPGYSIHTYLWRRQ
Sequence of Cytochrome P450 2C19 (Homo sapiens) (P33261 whole entry, looked up): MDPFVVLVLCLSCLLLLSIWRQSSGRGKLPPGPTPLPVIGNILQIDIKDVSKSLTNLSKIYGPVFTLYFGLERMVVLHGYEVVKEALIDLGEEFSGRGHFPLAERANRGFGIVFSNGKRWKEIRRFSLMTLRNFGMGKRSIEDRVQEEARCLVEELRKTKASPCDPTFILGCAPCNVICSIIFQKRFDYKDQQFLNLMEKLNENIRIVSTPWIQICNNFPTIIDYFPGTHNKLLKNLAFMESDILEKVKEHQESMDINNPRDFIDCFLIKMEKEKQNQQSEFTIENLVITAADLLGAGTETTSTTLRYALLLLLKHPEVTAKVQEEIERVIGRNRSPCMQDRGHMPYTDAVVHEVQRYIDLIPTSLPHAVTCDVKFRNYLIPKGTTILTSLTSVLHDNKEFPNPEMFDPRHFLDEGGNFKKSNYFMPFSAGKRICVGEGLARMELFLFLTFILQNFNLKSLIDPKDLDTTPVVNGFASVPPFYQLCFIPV

Regarding `COc1ccc(-c2nc3cnc(N4CCN(C)CC4)nc3n(CCc3ccccc3)c2=O)cc1`, the Potency was above 11.4 µM in [1], above 9.22 µM in test [3], above 46 µM in test [4] and 3.16 µM (active) in test [7]. For the same compound, the Potency result in test [2], in test [5], in test [6], in test [8], in test [9] and in test [10] was “inactive” in each case. Besides, the Potency result in [11] is “inactive”.
For `Cc1nc2cnc(OCc3ccccc3)nc2n(CCc2ccccc2)c1=O`, the values for the activity change, negative = inhibition in test [12] and in test [13] were 2.1% and -10.4%, respectively. The compound was called inactive in test [14] and in [15]. In addition, the Potency is above 9.22 µM in test [3] and above 46 µM in test [4]. The Potency result in test [8], in test [9], in test [10] and in test [11] was “inactive” each time.
`COc1cccc(-c2nc(N(C)C)c3ccccc3n2)c1`: the activity change, negative = inhibition was 15.5% in test [12] and -14.5% in [13]. Also, the Potency was 0.251 µM (active) in test [2]; above 46 µM in [3]; above 46 µM in [4]; 5.01 µM (active) in [16]; 11.2 µM (active) in test [8]; 7.08 µM (active) in test [9]. Further, in test [10], the Potency is 11.2 µM (active). Further, the Potency entry in test [5] and in test [6] was “inactive” in each case. The compound was called inactive in test [15].
In the case of `CN(C)C(=O)c1ccc(-c2nc(N3CCOCC3)c3ccccc3n2)cc1`, the values for the activity change, negative = inhibition in [12] and in test [13] were 0.443% and 21.6%, respectively. In test [14], the outcome was inactive. Besides, the Potency in test [3] and in test [4] was above 46 µM each time. Further, the Potency entry in test [5], in test [6], in test [8], in test [9], in [10] and in test [11] was “inactive” throughout.
On to `CCNc1ncc2nc(-c3ccccc3)c(=O)n(CCC#N)c2n1`, for which the activity change, negative = inhibition in test [12] is -3.6%; in test [13], 27.9%. Further, the Potency is 3.16 µM (active) in test [2], above 9.22 µM in test [3], above 46 µM in test [4] and 0.501 µM (active) in [17]. For the same compound, the Potency entry in [5], in [8], in [9], in test [10] and in test [11] was “inactive” throughout. Also, in test [15], the compound was classed as inactive.
In the case of `O=c1c(-c2ccccc2)nc2cncnc2n1Cc1ccccc1`, the activity change, negative = inhibition in [12] was -16.6%; in test [13] it was -1.09%. The compound was called inactive in [14]. Besides, the Potency in [3] was above 9.22 µM; in test [4], above 46 µM. Also, the Potency result in [8], in [9], in [10] and in test [11] was “inactive” throughout.
In the case of `COCCn1c(=O)c(-c2cccc(C#N)c2)nc2cnc(OCc3ccccc3)nc21`, the activity change, negative = inhibition in [12] is -20.4%; in [13], -5.35%. Further, the Potency in test [2] was 12.6 µM (active); in test [3], above 9.22 µM; in test [4], above 46 µM. Also, the Potency entry in test [5], in test [6], in [18], in test [8], in test [9] and in [10] was “inactive” each time. Also, the Potency result in test [11] was “inactive”. Also, the call in test [15] was inactive.
